High-throughput results from PubChem.
Only some compounds are listed: those with a hit (about 3.5% of all), similar ones and a draw of the others.
TEAD-YAP inh – TEAD-YAP interaction inhibition; actives 1.4% (n = 640,000); inhibition, % at 9.12 µM; HEK-TIYL cells, TEAD-Gal4/YAP UAS-luciferase luminescence; in the data active means inhibition above about 32%;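 further: 0% = median of test compound wells and 100% = reference inhibitor wells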
MITF primary – human MITF inhibition, primary screen; O75030; AlphaScreen MITF homodimerization, bead proximity signal; inhibition, % at 2.6 µM; actives 0.91% (n = 650,000); AID 1259374; in the data active means inhibition above about 50%;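 further: 0% = vehicle wells with protein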
GPR151 ag – activators of human GPR151 | activation, % at 11.2 µM | PathHunter beta-arrestin GPR151 cells, luminescence | Q8TDV0 | actives 1% (n = 650,000); in the data active means activation above about 4.9%;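 further: 0% = median of compound wells and 100% = cells with positive control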
Target sequence (Q8TDV0 whole entry, looked up): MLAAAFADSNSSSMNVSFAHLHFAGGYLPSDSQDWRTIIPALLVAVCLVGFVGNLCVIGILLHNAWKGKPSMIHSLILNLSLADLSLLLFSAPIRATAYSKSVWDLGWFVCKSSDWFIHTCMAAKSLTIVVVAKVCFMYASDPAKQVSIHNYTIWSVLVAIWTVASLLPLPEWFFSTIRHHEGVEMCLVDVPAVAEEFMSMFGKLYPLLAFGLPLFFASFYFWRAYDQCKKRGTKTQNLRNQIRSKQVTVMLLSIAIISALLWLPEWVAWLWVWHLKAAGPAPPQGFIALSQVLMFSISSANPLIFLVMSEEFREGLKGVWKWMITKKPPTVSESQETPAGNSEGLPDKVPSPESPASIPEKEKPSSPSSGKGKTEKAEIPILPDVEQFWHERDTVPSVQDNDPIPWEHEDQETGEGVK
FBW7 act – activators of human E3 ligase FBW7; Q969H0; actives 0.13% (n = 650,000); AID 1259310; AlphaScreen FBW7–phospho-cyclin E peptide binding, activator screen; normalized activity (activation), % at 26.1 µM; in the data active means normalized activity above about 1.9%;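 further: purified mutant Fbw7 with reduced substrate affinity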
MITF confirm – confirmation of human MITF inhibitors. AID 1259372. AlphaScreen MITF homodimerization, biotin/His-MITF beads. shares compounds with MITF primary. actives 16% (n = 4,700). inhibition, % at 2.6 µM;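 active means inhibition above a cutoff derived from the DMSO control wells, cut at about 28% in these data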;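 further: 0% = MITF dimer wells with DMSO only; inhibitors lower the bead chemiluminescence by keeping MITF from dimerizing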
AlphaScreen DR – optically interferes with AlphaScreen signal in dose response. shares compounds with MITF primary. AlphaScreen optical interference counterscreen, cell-free. IC50, µM. actives 6% (n = 480). AID 1259373; call rule not given here
AlphaScreen intf2 – optically interferes with AlphaScreen signal | shares compounds with MITF primary | LysRS AlphaScreen counterscreen, signal interference, triplicate | inhibition, % at 2.6 µM | actives 7.6% (n = 4,700) | AID 1259376;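 active means inhibition above a cutoff derived from the DMSO control wells, cut at about 30% in these data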
Numbers without * were called inactive.

`Oc1ccc(CNc2ccccc2)c2cccnc12` gave TEAD-YAP inh 4, MITF primary 73*, GPR151 ag 0, FBW7 act -1, MITF confirm 44* and AlphaScreen intf2 80*.
Screening CC(C)(C)N(Cc1ccccc1)C(=O)COC(=O)c1c(F)cccc1F returned TEAD-YAP inh 6, MITF primary 9, GPR151 ag 0 and FBW7 act 0.
Screening CN(C(=O)C1(c2cccs2)CCOCC1)c1ccccc1 returned TEAD-YAP inh 0, MITF primary -6, GPR151 ag 0 and FBW7 act 0.
COc1ccc(C2=NN3C(C2)c2cccc(OC)c2OC3c2ccc(OC)cc2)cc1 (stereo not given) was read as TEAD-YAP inh -59, MITF primary -3, GPR151 ag -1 and FBW7 act 0.
COc1ccc(-c2ccc(NC(C)c3ccccc3)nc2)cn1 (stereo not given) was read as TEAD-YAP inh -105, MITF primary 11, GPR151 ag 0 and FBW7 act 0.
O=C(CNC(=O)c1cccc(F)c1)N/N=C/c1cc(Cl)ccc1O was read as TEAD-YAP inh -5, MITF primary -2, GPR151 ag 2 and FBW7 act 0.
`CCCOc1ccccc1C(=O)Nc1nnc(SCC)s1` gave TEAD-YAP inh -4, MITF primary 67*, GPR151 ag -2, FBW7 act 1, MITF confirm 20 and AlphaScreen intf2 12.
Screening CCn1ccc(C(=O)Nc2nc(-c3ccccn3)cs2)n1 returned TEAD-YAP inh -23, MITF primary 83*, GPR151 ag 3, FBW7 act -1, MITF confirm 73* and AlphaScreen intf2 101*.
Screening O=C(Nc1cccc(O)c1)c1ccco1 returned TEAD-YAP inh 11, MITF primary 1, GPR151 ag -1 and FBW7 act 0.
Screening N#CC1=c2/c(=C/c3ccco3)c(N)c(C#N)n2C(=O)C(c2ccco2)S1 (stereo not given) returned TEAD-YAP inh 13, MITF primary 68*, GPR151 ag 0, FBW7 act 0, MITF confirm 47*, AlphaScreen DR inactive and AlphaScreen intf2 27.
CN1CCN(Cc2cc(Br)c(O)c3ncccc23)CC1 was read as TEAD-YAP inh 84*, MITF primary 105*, GPR151 ag -1, FBW7 act -1, MITF confirm 113* and AlphaScreen intf2 101*.
Screening Cc1cc2nc(C3CCN(Cc4nnnn4Cc4cccs4)CC3)[nH]c2cc1C returned TEAD-YAP inh -3, MITF primary 55*, GPR151 ag 1, FBW7 act 0, MITF confirm 4 and AlphaScreen intf2 14.
C(=N\Nc1cc(N2CCOCC2)nc(N2CCOCC2)n1)/c1ccncc1 was read as TEAD-YAP inh 5, MITF primary 10, GPR151 ag 2 and FBW7 act 0.
Screening O=C(NCC1CCC2(CCN(Cc3cnc(-c4ccccc4)s3)CC2)O1)c1cccnc1 (stereo not given) returned TEAD-YAP inh 26, MITF primary 70*, GPR151 ag 0, FBW7 act 0, MITF confirm -4 and AlphaScreen intf2 -8.
OCCCn1c(-c2ccc(F)cc2)csc1=Nc1ccc(F)cc1 was read as TEAD-YAP inh -19, MITF primary 11, GPR151 ag 0 and FBW7 act 0.
`Cc1cc(OC(=O)c2cccc([N+](=O)[O-])c2)ccc1N1C(=O)CCC1=O` gave TEAD-YAP inh -2, MITF primary 70*, GPR151 ag 0, FBW7 act 0, MITF confirm 3 and AlphaScreen intf2 9.
O=C(Nc1ccc(Cl)cc1)c1cc(S(=O)(=O)NCCC2=CCCCC2)ccc1F was read as TEAD-YAP inh 27, MITF primary 9, GPR151 ag 1 and FBW7 act 0.
Screening Cc1cccc(NC(=O)CNCc2cccnc2)c1C returned TEAD-YAP inh -4, MITF primary 83*, GPR151 ag 0, FBW7 act 0, MITF confirm 5 and AlphaScreen intf2 11.
Screening O=P(O)(O)C(O)(CCNC(=S)Nc1ccccc1)P(=O)(O)O returned TEAD-YAP inh 4, MITF primary 85*, GPR151 ag -1, FBW7 act 0, MITF confirm 67*, AlphaScreen DR >6.8 and AlphaScreen intf2 6.
Screening O=C(NC1CCN(Cc2ccccc2)CC1)c1ccc2nc(NC3CCN(Cc4ccccc4)CC3)sc2c1 returned TEAD-YAP inh 21, MITF primary -25, GPR151 ag -1 and FBW7 act 0.
